Results on one compound are retold here after ChEMBL document CHEMBL1961873, “Compounds: GSK PKIS; Assays: Nanosyn kinase panel” (2012).

Assay [1] addresses Sphingosine kinase 1 (Homo sapiens) (UniProt Q9NYA1). The conditions noted are these: at 1 µM.
The target of assay [2] is T1, Sphingosine kinase 2 (Homo sapiens) (UniProt Q9NRA0).
T1 sequence (whole entry): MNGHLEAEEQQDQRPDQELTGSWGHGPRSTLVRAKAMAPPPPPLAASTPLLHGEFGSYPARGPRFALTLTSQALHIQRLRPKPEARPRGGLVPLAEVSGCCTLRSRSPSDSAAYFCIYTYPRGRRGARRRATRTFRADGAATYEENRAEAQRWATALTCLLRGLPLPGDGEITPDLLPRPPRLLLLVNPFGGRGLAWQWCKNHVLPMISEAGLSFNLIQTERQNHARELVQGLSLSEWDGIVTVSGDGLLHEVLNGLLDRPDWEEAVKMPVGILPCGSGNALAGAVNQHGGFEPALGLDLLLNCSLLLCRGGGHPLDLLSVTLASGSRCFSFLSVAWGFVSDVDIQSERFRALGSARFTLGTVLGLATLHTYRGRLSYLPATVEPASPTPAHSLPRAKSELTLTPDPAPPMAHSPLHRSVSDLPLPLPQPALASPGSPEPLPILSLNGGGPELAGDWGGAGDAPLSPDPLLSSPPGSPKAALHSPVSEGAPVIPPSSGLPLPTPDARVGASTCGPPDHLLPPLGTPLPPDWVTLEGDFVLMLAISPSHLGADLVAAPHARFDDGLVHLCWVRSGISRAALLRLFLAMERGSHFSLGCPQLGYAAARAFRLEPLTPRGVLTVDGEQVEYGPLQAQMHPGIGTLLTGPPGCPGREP
The settings on record: at 0.1 µM.

For assay [3], the target named is T1, Sphingosine kinase 2 (Homo sapiens). The settings on record: at 1 µM.
Assay [4] has as its target Casein kinase II subunit alpha (Homo sapiens) (UniProt P68400). The conditions noted are these: at 0.1 µM.
The target is the same in assay [5]. The conditions noted are these: at 1 µM.
For assay [6], the target named is T2, Inhibitor of nuclear factor kappa-B kinase subunit alpha (Homo sapiens) (UniProt O15111).
T2 sequence (whole entry): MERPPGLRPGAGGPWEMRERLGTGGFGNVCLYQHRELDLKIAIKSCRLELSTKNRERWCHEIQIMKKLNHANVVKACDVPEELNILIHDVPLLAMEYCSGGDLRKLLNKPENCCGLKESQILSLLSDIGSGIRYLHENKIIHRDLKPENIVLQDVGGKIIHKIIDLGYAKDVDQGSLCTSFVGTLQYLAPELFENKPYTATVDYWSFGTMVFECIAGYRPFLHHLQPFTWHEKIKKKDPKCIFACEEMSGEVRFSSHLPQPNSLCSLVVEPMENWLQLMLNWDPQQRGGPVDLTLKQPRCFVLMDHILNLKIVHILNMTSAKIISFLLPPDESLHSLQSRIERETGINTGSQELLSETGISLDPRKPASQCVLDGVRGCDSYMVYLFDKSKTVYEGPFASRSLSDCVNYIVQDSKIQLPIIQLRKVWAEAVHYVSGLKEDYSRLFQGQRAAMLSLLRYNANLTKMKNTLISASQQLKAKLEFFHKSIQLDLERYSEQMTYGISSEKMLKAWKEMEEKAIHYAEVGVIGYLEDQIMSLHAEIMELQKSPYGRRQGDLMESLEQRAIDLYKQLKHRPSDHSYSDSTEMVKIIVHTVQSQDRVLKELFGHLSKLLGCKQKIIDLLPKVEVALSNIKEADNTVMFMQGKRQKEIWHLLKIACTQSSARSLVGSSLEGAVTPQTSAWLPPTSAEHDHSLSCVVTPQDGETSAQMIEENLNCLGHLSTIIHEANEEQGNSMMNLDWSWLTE
The conditions noted are these: at 0.1 µM.

Assay [7] concerns the target T2, Inhibitor of nuclear factor kappa-B kinase subunit alpha (Homo sapiens). The conditions noted are these: at 1 µM.
The target in assay [8] is T3, Inhibitor of nuclear factor kappa-B kinase subunit beta (Homo sapiens) (UniProt O14920).
T3 sequence (whole entry): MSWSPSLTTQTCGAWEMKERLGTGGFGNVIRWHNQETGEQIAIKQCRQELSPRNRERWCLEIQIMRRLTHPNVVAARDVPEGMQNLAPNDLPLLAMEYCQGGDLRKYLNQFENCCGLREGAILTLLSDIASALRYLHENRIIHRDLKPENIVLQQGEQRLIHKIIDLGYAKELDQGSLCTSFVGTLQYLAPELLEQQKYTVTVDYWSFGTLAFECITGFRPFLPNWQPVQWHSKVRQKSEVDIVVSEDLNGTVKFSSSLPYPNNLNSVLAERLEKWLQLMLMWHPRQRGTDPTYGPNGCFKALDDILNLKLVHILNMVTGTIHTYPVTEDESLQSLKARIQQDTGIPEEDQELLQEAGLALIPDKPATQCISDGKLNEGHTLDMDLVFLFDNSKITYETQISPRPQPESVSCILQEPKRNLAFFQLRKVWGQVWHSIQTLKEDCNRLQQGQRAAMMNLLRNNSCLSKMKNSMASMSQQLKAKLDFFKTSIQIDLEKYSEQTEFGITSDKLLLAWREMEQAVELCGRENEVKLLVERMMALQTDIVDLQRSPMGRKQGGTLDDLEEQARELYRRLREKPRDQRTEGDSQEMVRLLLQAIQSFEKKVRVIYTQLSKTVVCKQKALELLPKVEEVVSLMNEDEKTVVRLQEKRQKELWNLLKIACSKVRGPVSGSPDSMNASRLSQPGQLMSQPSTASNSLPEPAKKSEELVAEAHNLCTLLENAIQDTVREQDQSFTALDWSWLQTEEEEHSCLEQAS
The settings on record: at 0.1 µM.

For assay [9], the target named is T3, Inhibitor of nuclear factor kappa-B kinase subunit beta (Homo sapiens). The conditions noted are these: at 1 µM.
In assay [10] the target is T4, Inhibitor of nuclear factor kappa-B kinase subunit epsilon (Homo sapiens) (UniProt Q14164).
T4 sequence (whole entry): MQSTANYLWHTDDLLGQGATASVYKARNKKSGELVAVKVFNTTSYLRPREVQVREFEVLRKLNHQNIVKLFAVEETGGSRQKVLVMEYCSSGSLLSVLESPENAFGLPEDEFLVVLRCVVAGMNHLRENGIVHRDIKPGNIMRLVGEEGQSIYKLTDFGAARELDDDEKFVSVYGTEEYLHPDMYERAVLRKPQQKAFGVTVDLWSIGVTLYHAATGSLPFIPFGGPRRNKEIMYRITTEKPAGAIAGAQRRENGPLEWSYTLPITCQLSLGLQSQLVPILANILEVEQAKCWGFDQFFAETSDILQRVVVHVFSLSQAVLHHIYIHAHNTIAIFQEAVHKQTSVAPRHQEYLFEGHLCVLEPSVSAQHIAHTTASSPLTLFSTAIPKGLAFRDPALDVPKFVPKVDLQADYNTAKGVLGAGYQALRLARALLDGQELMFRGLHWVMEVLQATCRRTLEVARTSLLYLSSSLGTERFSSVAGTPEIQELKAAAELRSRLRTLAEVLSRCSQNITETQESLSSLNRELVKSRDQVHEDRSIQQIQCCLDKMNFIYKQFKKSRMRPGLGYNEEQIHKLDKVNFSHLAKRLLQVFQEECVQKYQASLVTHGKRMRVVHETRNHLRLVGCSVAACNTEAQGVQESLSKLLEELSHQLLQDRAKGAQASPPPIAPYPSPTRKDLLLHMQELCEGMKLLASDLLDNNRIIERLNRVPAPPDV
The settings on record: at 0.1 µM.

In assay [11] the target is T4, Inhibitor of nuclear factor kappa-B kinase subunit epsilon (Homo sapiens). The settings on record: at 1 µM.
The target of assay [12] is T5, Serine/threonine-protein kinase Nek1 (Homo sapiens) (UniProt Q96PY6).
T5 sequence (whole entry): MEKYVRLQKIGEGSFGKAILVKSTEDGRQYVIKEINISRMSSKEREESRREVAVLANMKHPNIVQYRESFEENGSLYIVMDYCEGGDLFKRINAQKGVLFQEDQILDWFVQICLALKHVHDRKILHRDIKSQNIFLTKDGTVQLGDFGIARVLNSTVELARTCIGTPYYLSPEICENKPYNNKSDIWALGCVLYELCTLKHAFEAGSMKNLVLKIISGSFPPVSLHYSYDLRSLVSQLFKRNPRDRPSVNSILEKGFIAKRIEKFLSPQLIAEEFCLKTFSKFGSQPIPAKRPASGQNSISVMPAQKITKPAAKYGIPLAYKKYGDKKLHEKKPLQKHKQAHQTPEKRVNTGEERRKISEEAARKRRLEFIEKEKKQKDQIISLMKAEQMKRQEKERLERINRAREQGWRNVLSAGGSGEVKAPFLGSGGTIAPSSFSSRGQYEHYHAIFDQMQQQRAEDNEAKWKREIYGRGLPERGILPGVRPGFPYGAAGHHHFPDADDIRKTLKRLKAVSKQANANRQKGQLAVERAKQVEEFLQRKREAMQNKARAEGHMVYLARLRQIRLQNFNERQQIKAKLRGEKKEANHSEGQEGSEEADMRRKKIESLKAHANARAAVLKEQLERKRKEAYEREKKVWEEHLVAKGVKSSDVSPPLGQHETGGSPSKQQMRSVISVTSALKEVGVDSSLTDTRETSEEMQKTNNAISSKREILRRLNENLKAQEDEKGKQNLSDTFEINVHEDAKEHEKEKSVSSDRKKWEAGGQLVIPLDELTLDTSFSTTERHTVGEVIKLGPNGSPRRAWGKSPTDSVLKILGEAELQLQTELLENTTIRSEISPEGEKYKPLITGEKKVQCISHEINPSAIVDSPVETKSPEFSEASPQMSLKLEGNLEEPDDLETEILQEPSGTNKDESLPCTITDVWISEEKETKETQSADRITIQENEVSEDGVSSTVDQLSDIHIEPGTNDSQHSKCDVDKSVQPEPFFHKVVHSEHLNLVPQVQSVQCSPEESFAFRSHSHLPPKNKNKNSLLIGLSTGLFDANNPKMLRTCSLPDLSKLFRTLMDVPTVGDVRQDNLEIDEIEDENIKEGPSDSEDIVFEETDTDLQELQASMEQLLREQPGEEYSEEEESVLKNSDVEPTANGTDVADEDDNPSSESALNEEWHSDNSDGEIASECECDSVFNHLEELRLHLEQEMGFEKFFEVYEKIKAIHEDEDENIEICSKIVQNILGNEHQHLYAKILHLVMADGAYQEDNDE
The settings on record: at 0.1 µM.

Assay [13] addresses T5, Serine/threonine-protein kinase Nek1 (Homo sapiens). The settings on record: at 1 µM.
Assay [14] addresses T6, Serine/threonine-protein kinase Nek2 (Homo sapiens) (UniProt P51955).
T6 sequence (whole entry): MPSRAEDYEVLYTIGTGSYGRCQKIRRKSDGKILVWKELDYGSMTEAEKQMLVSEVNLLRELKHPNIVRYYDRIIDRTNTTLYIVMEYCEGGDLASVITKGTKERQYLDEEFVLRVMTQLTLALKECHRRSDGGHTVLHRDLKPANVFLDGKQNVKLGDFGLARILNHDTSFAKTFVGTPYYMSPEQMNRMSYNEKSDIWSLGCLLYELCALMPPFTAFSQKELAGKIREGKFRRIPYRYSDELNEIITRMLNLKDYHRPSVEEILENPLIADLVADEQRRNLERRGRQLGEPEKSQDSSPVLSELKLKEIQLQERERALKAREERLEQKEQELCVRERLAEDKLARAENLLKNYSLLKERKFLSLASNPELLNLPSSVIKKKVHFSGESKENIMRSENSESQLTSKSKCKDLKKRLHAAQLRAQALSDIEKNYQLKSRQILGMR
The conditions noted are these: at 0.1 µM.

Assay [15] addresses T6, Serine/threonine-protein kinase Nek2 (Homo sapiens). The conditions noted are these: at 1 µM.
Assay [16] has as its target Serine/threonine-protein kinase Nek6 (Homo sapiens) (UniProt Q9HC98). The settings on record: at 0.1 µM.
Assay [17] has the same target. The settings on record: at 1 µM.
For assay [18], the target named is Serine/threonine-protein kinase Nek7 (Homo sapiens) (UniProt Q8TDX7). The conditions noted are these: at 0.1 µM.
Assay [19] has the same target. The conditions noted are these: at 1 µM.
Assay [20] concerns the target T7, Serine/threonine-protein kinase Nek9 (Homo sapiens) (UniProt Q8TD19).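 Note: reported value is the mean percent inhibition of NEK9.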
T7 sequence (whole entry): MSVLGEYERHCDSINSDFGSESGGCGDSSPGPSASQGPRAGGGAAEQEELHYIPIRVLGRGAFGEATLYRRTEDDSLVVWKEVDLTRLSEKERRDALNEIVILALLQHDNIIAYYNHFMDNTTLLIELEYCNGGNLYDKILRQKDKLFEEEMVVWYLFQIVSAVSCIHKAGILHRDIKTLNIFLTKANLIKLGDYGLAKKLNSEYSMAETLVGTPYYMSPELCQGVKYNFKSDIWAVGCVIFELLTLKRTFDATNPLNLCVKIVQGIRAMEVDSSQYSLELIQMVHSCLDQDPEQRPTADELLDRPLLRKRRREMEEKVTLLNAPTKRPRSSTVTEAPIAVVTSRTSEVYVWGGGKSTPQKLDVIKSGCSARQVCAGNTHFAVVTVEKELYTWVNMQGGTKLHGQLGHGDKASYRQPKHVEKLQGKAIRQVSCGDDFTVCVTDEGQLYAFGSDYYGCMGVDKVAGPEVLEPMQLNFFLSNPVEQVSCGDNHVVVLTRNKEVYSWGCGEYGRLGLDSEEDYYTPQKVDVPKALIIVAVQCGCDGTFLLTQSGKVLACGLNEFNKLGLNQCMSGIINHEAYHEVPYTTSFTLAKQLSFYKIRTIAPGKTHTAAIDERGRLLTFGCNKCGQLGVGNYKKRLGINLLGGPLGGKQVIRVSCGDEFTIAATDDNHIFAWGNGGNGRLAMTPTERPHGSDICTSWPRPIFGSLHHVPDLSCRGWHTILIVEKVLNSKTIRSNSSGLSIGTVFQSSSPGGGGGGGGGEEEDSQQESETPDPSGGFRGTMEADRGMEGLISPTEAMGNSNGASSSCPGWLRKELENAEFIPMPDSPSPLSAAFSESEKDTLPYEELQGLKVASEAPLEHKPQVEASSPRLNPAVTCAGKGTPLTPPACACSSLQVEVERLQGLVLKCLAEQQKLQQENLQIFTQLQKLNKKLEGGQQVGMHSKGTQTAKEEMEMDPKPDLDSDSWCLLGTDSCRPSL
The conditions noted are these: at 0.1 µM.

Chain of Casein kinase II subunit alpha (Homo sapiens) (P68400 whole entry, looked up): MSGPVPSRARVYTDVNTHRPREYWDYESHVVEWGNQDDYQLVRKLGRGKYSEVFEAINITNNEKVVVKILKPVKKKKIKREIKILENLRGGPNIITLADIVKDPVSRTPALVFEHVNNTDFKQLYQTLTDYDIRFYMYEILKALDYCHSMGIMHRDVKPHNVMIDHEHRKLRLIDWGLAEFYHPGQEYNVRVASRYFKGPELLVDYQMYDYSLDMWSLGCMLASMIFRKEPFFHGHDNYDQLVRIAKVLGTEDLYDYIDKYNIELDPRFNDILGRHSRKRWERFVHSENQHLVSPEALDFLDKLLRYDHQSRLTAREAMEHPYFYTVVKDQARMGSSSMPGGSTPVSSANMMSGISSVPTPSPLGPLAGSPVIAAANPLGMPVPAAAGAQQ
Chain of Serine/threonine-protein kinase Nek7 (Homo sapiens) (Q8TDX7 whole entry, looked up): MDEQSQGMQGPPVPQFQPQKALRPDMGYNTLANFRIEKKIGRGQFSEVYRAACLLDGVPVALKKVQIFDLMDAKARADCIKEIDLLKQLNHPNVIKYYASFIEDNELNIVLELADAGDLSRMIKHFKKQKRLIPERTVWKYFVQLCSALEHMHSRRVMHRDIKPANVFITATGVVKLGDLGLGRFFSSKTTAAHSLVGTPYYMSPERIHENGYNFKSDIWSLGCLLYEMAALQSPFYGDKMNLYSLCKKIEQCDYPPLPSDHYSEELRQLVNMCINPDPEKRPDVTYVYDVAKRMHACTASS
Chain of Serine/threonine-protein kinase Nek6 (Homo sapiens) (Q9HC98 whole entry): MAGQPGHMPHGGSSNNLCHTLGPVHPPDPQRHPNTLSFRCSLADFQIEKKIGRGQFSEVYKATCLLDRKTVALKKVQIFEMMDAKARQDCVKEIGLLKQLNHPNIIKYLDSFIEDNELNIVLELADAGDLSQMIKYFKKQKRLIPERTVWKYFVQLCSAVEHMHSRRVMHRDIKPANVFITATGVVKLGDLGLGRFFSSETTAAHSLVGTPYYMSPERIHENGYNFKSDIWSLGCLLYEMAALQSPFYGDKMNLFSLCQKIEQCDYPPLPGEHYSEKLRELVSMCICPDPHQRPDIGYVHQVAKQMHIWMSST
Chain of Sphingosine kinase 1 (Homo sapiens) (Q9NYA1 whole entry): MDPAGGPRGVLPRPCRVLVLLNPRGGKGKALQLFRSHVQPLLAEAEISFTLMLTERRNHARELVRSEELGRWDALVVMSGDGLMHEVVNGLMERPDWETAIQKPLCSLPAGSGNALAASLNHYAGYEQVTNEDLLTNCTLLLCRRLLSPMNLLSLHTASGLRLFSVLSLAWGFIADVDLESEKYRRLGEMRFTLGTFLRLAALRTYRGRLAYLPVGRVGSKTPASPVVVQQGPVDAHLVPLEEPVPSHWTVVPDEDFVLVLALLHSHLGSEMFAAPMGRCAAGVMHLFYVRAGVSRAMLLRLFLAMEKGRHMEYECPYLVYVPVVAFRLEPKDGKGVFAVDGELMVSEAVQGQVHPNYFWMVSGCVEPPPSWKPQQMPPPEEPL

In the case of `COc1cc2ncn(-c3cc(OCc4ccccc4C(F)(F)F)c(C(=O)N(C)C)s3)c2cc1OC`, the inhibition in assay [1] was -3.72%; in assay [2] it was 0.13%; in [3] it was -2.18%; in assay [4] it was -0.24%; in [5], 2.74%; in assay [6] it was 5.36%. Besides, the inhibition in [7] is 2.95%; in [8] it was -0.51%; in assay [9], 0.42%; in [10] it was 0.86%; in assay [11], 2.1%; in [12], 0.82%. For the same compound, the inhibition was 4.81% in assay [13]; 0.75% in assay [14]; 2.7% in [15]; 1.08% in [16]; -2.22% in assay [17]; 2.1% in [18]. The figures for the inhibition in assay [19] and in [20] were 0.24% and 0.62%, respectively.

Broadly, the inhibition is the relative decrease from the control value, in per cent.
